# Source: the supplement of paper PMC12067093, “Discovery and optimisation of a covalent ligand for TRIM25 and its application to targeted protein ubiquitination” (Chemical Science, 2025)
# The full data set covers some 21,000 targets. This sample favours those with the largest changes.
# Compound: Cc1cc(ccc1-c1ccccc1)C(=O)N1CCCN(CC1)C(=O)CCl [compound 10]
# Assay: probe-labelled cysteine peptide fold change vs DMSO (competition) (log2 fold change); higher = less target engagement (more negative = stronger competition)
# Conditions: 50 µM; THP-1; incubation time: 4 h
# 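Note: competitive profiling in live THP-1 cells: cysteine peptides tagged with an iodoacetamide desthiobiotin (IA-DTB) probe, intensity after compound treatment relative to DMSO-treated cells.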
# Sequence of UniProt O14773 (O14773 whole entry, looked up): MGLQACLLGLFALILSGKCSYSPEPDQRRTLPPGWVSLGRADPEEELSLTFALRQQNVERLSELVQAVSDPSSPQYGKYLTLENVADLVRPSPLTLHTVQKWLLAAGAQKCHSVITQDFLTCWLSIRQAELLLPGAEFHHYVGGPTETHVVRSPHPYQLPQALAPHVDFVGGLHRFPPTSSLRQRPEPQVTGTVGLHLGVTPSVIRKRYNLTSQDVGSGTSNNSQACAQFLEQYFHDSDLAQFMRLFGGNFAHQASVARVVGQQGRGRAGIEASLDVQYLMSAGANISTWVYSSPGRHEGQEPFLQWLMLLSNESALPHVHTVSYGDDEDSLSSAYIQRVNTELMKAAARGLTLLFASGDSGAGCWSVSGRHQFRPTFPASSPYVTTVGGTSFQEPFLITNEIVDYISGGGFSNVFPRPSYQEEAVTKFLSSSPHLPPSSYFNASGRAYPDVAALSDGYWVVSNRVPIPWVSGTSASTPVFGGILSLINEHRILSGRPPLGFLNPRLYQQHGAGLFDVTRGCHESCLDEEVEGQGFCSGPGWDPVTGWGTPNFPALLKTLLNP
# Sequence of UniProt Q9UPN9 (Q9UPN9 whole entry, looked up): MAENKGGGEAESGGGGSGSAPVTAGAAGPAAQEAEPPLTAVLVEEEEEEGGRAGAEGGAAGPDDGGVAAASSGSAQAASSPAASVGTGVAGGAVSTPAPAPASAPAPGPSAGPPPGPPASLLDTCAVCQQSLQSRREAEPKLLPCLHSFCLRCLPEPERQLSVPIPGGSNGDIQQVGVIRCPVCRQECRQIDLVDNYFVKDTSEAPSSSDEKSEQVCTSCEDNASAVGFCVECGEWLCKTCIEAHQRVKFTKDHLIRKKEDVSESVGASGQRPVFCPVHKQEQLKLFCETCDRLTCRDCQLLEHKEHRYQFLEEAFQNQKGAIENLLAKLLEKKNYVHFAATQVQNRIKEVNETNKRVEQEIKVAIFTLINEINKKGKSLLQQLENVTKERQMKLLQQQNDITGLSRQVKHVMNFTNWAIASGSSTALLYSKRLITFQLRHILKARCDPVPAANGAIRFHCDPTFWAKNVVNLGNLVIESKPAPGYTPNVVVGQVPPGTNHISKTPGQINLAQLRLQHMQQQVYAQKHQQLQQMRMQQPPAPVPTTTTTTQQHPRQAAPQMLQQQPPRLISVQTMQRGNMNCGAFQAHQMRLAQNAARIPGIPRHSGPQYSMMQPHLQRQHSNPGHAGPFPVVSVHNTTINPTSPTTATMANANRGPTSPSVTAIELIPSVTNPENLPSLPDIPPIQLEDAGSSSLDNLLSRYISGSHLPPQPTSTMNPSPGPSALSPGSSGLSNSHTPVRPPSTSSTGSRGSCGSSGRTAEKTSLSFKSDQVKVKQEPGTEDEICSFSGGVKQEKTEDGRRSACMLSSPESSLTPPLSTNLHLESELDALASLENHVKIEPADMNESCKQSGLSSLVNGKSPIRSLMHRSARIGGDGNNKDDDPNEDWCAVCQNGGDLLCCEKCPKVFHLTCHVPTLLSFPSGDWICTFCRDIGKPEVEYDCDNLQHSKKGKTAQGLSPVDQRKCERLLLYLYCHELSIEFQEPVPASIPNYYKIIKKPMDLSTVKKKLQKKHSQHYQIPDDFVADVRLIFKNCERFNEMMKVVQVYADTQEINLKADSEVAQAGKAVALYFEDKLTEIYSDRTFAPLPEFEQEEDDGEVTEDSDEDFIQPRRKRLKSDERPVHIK
# Sequence of UniProt Q96JH7 (Q96JH7 whole entry, looked up): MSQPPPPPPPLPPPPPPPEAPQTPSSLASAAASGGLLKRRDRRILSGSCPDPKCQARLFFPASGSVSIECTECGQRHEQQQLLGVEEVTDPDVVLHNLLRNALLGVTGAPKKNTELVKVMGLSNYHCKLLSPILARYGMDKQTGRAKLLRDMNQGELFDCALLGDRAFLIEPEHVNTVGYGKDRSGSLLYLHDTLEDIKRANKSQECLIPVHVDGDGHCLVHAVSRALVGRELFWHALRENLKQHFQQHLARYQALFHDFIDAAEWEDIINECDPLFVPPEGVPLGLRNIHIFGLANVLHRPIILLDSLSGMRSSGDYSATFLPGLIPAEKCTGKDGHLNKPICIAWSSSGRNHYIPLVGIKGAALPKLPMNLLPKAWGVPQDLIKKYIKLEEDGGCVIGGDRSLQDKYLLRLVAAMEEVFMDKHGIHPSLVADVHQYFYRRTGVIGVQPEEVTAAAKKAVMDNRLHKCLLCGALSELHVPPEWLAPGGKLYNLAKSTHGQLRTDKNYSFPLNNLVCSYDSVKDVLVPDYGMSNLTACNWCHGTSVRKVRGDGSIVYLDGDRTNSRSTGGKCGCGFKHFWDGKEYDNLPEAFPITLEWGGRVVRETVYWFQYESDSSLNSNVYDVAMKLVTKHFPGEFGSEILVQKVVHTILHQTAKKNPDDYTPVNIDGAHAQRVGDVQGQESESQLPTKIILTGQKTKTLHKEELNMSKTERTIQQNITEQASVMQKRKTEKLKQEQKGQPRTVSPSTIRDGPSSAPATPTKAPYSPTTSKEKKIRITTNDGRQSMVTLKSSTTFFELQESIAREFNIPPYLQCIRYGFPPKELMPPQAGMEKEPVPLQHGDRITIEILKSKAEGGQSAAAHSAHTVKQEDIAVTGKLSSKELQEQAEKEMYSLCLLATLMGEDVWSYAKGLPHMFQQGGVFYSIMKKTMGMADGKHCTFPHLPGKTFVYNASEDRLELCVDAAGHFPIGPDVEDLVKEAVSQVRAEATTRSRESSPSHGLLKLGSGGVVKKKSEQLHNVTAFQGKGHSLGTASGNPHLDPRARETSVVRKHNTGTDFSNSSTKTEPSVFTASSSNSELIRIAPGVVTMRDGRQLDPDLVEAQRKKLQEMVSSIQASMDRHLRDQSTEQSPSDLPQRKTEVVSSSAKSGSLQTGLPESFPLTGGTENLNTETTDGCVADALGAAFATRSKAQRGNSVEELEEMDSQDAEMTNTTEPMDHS
# Sequence of UniProt Q9NP79 (Q9NP79 whole entry, looked up): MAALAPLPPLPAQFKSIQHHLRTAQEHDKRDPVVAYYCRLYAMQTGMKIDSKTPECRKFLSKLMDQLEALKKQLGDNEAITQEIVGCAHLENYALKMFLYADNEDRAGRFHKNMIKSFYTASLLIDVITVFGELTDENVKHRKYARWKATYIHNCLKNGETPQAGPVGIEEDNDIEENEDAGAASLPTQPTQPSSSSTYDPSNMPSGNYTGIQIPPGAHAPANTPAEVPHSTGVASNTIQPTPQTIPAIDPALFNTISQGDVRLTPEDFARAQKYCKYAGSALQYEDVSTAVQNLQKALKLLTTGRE
# Sequence of UniProt Q9NNW7 (Q9NNW7 whole entry, looked up): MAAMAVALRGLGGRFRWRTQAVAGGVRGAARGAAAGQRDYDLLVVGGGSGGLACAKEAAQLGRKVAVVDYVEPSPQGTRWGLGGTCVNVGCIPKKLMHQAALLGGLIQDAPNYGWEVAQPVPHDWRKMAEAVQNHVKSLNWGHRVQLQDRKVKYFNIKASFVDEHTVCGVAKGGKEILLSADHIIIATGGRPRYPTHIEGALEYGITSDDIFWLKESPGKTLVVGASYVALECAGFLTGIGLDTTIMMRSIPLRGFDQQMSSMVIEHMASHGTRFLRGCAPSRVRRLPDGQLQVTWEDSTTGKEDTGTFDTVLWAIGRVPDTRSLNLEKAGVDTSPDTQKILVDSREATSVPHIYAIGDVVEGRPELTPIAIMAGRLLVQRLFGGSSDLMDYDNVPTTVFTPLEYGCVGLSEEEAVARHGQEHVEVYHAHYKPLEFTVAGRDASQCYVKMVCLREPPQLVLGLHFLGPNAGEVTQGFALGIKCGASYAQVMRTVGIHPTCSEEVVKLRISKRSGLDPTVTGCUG
# Sequence of UniProt Q8NEZ2 (Q8NEZ2 whole entry): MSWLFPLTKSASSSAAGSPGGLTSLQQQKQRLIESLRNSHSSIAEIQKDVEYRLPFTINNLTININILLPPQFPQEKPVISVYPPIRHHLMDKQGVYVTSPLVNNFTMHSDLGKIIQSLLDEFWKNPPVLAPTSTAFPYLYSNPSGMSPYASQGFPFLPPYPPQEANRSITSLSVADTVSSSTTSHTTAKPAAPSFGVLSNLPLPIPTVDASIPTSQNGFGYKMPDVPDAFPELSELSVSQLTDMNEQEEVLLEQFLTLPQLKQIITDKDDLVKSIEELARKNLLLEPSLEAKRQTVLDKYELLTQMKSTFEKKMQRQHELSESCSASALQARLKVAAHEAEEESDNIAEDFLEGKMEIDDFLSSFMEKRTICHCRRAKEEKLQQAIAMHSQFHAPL
# Sequence of UniProt P62995 (P62995 whole entry, looked up): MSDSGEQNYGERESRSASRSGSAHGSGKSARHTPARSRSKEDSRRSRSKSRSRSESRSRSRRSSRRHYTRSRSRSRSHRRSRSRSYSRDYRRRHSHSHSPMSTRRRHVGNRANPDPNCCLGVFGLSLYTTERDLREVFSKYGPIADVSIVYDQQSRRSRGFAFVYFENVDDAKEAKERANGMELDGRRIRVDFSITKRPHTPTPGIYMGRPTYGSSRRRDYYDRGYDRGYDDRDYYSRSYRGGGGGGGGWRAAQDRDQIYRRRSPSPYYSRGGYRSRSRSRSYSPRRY
# Sequence of UniProt Q96Q11 (Q96Q11 whole entry): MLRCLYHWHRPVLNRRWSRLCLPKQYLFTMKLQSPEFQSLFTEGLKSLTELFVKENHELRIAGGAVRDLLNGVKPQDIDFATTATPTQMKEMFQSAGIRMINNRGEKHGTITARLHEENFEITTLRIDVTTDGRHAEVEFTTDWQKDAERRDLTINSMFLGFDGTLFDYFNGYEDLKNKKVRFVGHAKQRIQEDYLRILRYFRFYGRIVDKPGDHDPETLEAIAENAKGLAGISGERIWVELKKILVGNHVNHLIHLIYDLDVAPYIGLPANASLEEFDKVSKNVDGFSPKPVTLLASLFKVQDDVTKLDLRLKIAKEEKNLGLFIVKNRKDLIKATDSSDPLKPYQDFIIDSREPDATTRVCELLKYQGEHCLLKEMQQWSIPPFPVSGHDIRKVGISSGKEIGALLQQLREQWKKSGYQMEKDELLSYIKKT
# Sequence of UniProt O14933 (O14933 whole entry, looked up): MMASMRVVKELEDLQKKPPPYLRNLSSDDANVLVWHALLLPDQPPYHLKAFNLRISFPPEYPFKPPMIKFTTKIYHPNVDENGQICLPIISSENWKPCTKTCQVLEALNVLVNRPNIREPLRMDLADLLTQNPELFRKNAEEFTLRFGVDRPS
row,Target,probe-labelled cysteine peptide fold change
1,UQCRC2_P22695_192_NALANPLYCPDYR (UniProt P22695),0.158
2,VPS37A_Q8NEZ2_375_TICHCR (UniProt Q8NEZ2),1.08
3,TXNDC9_O14530_94_ESENVVCHFYR (UniProt O14530),-0.0184
4,UBR1_Q8IWV7_1101_EVLTCILCQEEQEVK (UniProt Q8IWV7),0.733
5,UBR4_Q5T4S7_2618+2619_QLEGDCCSFITQLVNHFWK (UniProt Q5T4S7),-1.45
6,TPRA1_Q86W33_296_CQVDETEEPDVHLPQPYAVAR (UniProt Q86W33),-1.52
7,USP19_O94966_1169_EEQLPSYDLYAVINHYGGMIGGHYTACAR (UniProt O94966),0.0872
8,USP40_Q9NVE5_50_NQGGTCYLNSLLQTLHFTPEFR (UniProt Q9NVE5),-1.83
9,USP11_P51784_894_DGHYTTFACNK (UniProt P51784),-0.393
10,TUBA4A_P68366_4_MRECISVHVGQAGVQMGNACWELYCLEHGIQPDGQMPSDK (UniProt P68366),-0.408
11,UBA6_A0AVT1_721_ALQLLHCFPLDIR,0.215
12,TSPYL1_Q9H0U9_375_NQDLICSFFTWFSDHSLPESDK (UniProt Q9H0U9),1.06
13,TRA2B_P62995_119_ANPDPNCCLGVFGLSLYTTER (UniProt P62995),0.111
14,UVRAG_Q9P2Y5_186_TILLQVDQNCVR (UniProt Q9P2Y5),-0.0238
15,UFC1_Q9Y3C8_116_ICLTDHFKPLWAR (UniProt Q9Y3C8),-1.26
16,USP15_Q9Y4E8_633+634_ISTETEETEGSLHCCK (UniProt Q9Y4E8),-1.51
17,VAPA_Q9P0L0_179_KLMEECK (UniProt Q9P0L0),-0.275
18,TRNT1_Q96Q11_373_YQGEHCLLK (UniProt Q96Q11),-1.54
19,USP24_Q9UPU5_995_QLCSPVDNIQIFTNDSLLTVNK (UniProt Q9UPU5),0.107
20,TXNRD2_Q9NNW7_279_GCAPSR (UniProt Q9NNW7),1.36

row,Target,probe-labelled cysteine peptide fold change
1,VAPA_Q9P0L0_128_CVFEMPNENDK (UniProt Q9P0L0),-0.121
2,TRIM33_Q9UPN9_276_KKEDVSESVGASGQRPVFCPVHK (UniProt Q9UPN9),-0.148
3,VCPIP1_Q96JH7_469+472_CLLCGALSELHVPPEWLAPGGK (UniProt Q96JH7),0.233
4,UBE2L6_O14933_86+98_IYHPNVDENGQICLPIISSENWKPCTK (UniProt O14933),-1.39
5,TSTA3_Q13630_116_VVSCLSTCIFPDK (UniProt Q13630),-1.67
6,UBN1_Q9NPG3_765_ELSCQAPLNK (UniProt Q9NPG3),-0.168
7,TRMT11_Q7Z4G4_161_KPQHVFSVLEDYGLDPNCIPENPHNIYFGR (UniProt Q7Z4G4),-0.0241
8,TUBG1_P23258_138_IHEDIFDIIDREADGSDSLEGFVLCHSIAGGTGSGLGSYLLER<|>TUBG2_Q9NRH3_138_IHEDIFDIIDREADGSDSLEGFVLCHSIAGGTGSGLGSYLLER (UniProt Q9NRH3+P23258),-0.0593
9,UBE3D_Q7Z6J8_52_TPEGCTEIQLPAEVR (UniProt Q7Z6J8),0.147
10,TPP1_O14773_365_GLTLLFASGDSGAGCWSVSGR (UniProt O14773),0.0356
11,UBR7_Q8N806_155_RPYPDPEDEIPDEMIQCVVCEDWFHGR (UniProt Q8N806),0.0116
12,UBA7_P41226_829_CQNYGIPPVNR (UniProt P41226),0.153
13,TPRKB_Q9Y3C4_167_LSSQEESIGTLLDAIICR (UniProt Q9Y3C4),-0.163
14,VRK3_Q8IV63_418_FVDKPGPFVGPCGHWIRPSETLQK (UniProt Q8IV63),-1.2
15,UBE2O_Q9C0C9_375_NCAQGEGSMAK (UniProt Q9C0C9),-0.156
16,TRMT2A_Q8IZ69_463_VIGVELCPEAVEDAR (UniProt Q8IZ69),-1.16
17,TXN2_Q99757_93_VVNSETPVVVDFHAQWCGPCK (UniProt Q99757),-1.7
18,VTA1_Q9NP79_87_QLGDNEAITQEIVGCAHLENYALK (UniProt Q9NP79),0.136
19,UTP20_O75691_242_NMFHSCTGQAVK (UniProt O75691),0.227
